In the library only some 4.1% were active in any assay of this set; here they are far more common.
ssDAF12 agonist – activators of S. stercoralis DAF-12 nuclear receptor; HEK293 ssDAF-12/GRIP1 lit1-tk-luc reporter, luminescence; % of 3 µM dafachronic acid response; activation, % at 6.8 µM; actives 1% (n = 370,000); AID 652126;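 active means activation above the mean over all tested compounds plus 3 SD, cut at about 0.9% in these data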
DAX1 inh-1 – blocks DAX1 repression of SF-1 activated StAR promoter; actives 1.1% (n = 370,000); HEK293T StAR-luciferase reporter, SF-1/DAX-1 repression relief; inhibition, % at 6.8 µM;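 active means inhibition above the mean over all tested compounds plus 3 SD, cut at about 3.6% in these data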;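 further: higher inhibition means more luminescence from relief of DAX-1 repression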
hcDAF12 agonist – H. contortus DAF-12 activation, primary screen; actives 1.4% (n = 370,000); HEK293 hcDAF-12 lit1-tk-luc reporter, luminescence; 0% DMSO, 100% Δ7-dafachronic acid; AID 652067; activation, % at 6.8 µM;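 active means activation above the mean of all tested compounds plus 3 SD, cut at about 5.5% in these data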
hgDAF-12 ag – hgDAF-12 agonism, primary luciferase screen; HEK293 GAL4-hgDAF12 UAS-luciferase reporter, agonist luminescence; normalized to butyrate control; activation, % at 6.8 µM; actives 1.8% (n = 370,000); AID 687014;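 active means activation above a cutoff set at the mean of all screened compounds plus 3 SD, cut at about 10% in these data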
DAX1 inh-2 – inhibitors of human orphan nuclear receptor DAX1 (NR0B1); HEK293 Gal4-DAX1 luciferase reporter, luminescence; inhibition, % at 6.75 µM; actives 0.99% (n = 340,000); AID 504766;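 active means inhibition above the mean over all tested compounds plus 3 SD, cut at about 4.2% in these data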;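 further: inhibition shows as a rise in luminescence from relieved DAX1 repression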
Target sequence (P51843 207-470 limits assumed): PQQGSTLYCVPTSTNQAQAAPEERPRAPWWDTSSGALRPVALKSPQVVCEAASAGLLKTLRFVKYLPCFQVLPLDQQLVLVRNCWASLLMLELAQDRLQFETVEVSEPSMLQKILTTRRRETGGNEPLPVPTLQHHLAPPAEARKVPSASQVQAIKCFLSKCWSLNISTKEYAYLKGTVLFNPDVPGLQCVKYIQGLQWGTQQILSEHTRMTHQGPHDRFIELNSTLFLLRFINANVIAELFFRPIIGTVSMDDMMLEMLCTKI
Of the large screens only hits and unclear results are named; the others gave an inactive call.

Cc1cccc(NC(=O)c2nc[nH]c2C(=O)N(C)CCO)c1	none (no result: DAX1 inh-2)
COC(=O)[C@]12C[C@H](CC(=O)N3CCCC3)C(=O)N(Cc3ccc4c(c3)OCO4)C1=C[C@H](C(C)C)O[C@@H]2C1CC1	none (no result: DAX1 inh-2)
CCN1CCN(c2ncnc3c2cnn3-c2ccc(Cl)cc2)CC1	hgDAF-12 ag 12
CCOC(=O)c1c(NC(=O)CCS(=O)(=O)c2ccccc2)sc2c1CCN(C(C)C)C2	DAX1 inh-1 4.0
O=C(O)c1ccccc1N/N=C/c1cc(Br)cc(Br)c1O	DAX1 inh-2 5.6
CCCCNC(=O)C1(C(=O)C2CC2)CC(C(=O)OCC)=NO1 (configuration not stated)	none (no result: DAX1 inh-2)
COc1cccc(NC(=O)Cn2nnc(C(=O)Nc3ccccc3)c2N)c1	none
CC1=NN(C(N)=S)C(=O)C1N=Nc1ccc(C)c(Br)c1 (configuration not stated)	hcDAF12 agonist 6.1
Cc1ccc(OCC(=O)Nc2ccccc2F)cc1	hgDAF-12 ag 13, DAX1 inh-2 6.1
COc1ccccc1OCc1cc(C(=O)N2CCN(C)C(c3ccccc3)C2)no1 (configuration not stated)	DAX1 inh-1 4.2
CC(=O)Oc1ccc(C(=O)[C@H]2[C@H]3C(=O)N(c4ccc(C)cc4C)C(=O)[C@H]3[C@@H]3C=CC=NN32)cc1	DAX1 inh-2 4.2
CCN1CCN(C(=O)CN2C(=O)c3ccccc3S2(=O)=O)CC1	DAX1 inh-1 3.8
Cc1ccccc1N1CCN(S(=O)(=O)c2ccc3c(c2)oc(=O)n3C)CC1	none (no result: DAX1 inh-2)
CC(=O)c1ccc(-c2[nH]c3ccccc3c2CCN2C(=O)c3ccccc3C2=O)cc1	none
CC(Cc1ccccc1)NC(=O)/C=C/c1ccc([N+](=O)[O-])cc1 (configuration not stated)	none
CCNc1nc(N)c([N+](=O)[O-])c(Nc2cccc(Cl)c2)n1	none (no result: DAX1 inh-1, DAX1 inh-2)
CC1(C)Cc2c(c(N3CCOCC3)nc3sc(C(=O)Nc4ccccc4)c(N)c23)CO1	hcDAF12 agonist 6.2, hgDAF-12 ag 12
COc1ccc(-c2ccc(C(=O)Nc3cccc(C(C)=O)c3)c3occc23)c(C)c1	none (no result: DAX1 inh-2)
COc1ccc(CNc2cccnc2Cl)cc1	hgDAF-12 ag 11 (no result: DAX1 inh-2)
CC(C)c1ccc(NC(=O)N2CCc3ccccc3C2)cc1	hcDAF12 agonist 5.8
C=CC[C@@H]1NN2C(=O)[C@@H](CCCC)[C@@H]3c4ccccc4C=NN3[C@@H]2c2ccccc21	none (no result: DAX1 inh-2)
CCNC(=O)N1CCN(c2ccc(N3CCN(Cc4ccccc4)[C@H](C)C3)c(C)c2)[C@H](C)C1	none (no result: DAX1 inh-2)
CCOc1ccc(C(=O)NC2C(=O)N3C(C(=O)O)=C(COC(C)=O)CSC23)cc1OCC (configuration not stated)	DAX1 inh-1 4.4
COC(=O)C1CN(Cc2ccc(F)cc2)CCS(=O)(=O)N1Cc1cn(Cc2ccc(F)cc2)nn1 (configuration not stated)	none (no result: DAX1 inh-2)
COC(=O)C[C@H]1CC[C@@H]2[C@H](COc3ccc(NC(=O)c4cccc(Cl)c4)cc3C(=O)N2C)O1	none (no result: DAX1 inh-2)
CC(C)C(=O)N1CC[C@H]2[C@H](CCCN2Cc2cc(F)cc(F)c2)C1	none (no result: DAX1 inh-2)
CCN(CC)C(=O)Cn1c2ccccc2c2nc3n(c(=O)c21)CCS3	none (no result: DAX1 inh-1, DAX1 inh-2)
Nc1nc(CSC(=S)N2CCOCC2)nc(Nc2ccccc2)n1	hcDAF12 agonist 6.1, DAX1 inh-2 5.0
C[C@H](O)[C@@H]1C(=O)N2CCc3c([nH]c4c(-c5ccccc5)cccc34)[C@@H]2C[C@@H]1N(C)C(=O)c1ccccc1F	none (no result: DAX1 inh-2)
CN(C)c1ccc(-c2nn3c(-c4ccco4)nnc3s2)cc1	none (no result: DAX1 inh-2)
CC(COc1cccc(F)c1)CN1CCC(C(O)(c2ccccc2)c2ccccc2)CC1 (configuration not stated)	none (no result: DAX1 inh-2)
Cc1ccc(CNC(=O)CCCOc2cc(=O)n(C)c3ccccc23)o1	DAX1 inh-2 6.4
O=c1cc(-c2ccco2)oc2ccc(Cl)cc12	none
COc1cc(OC)c(NC(=S)NCc2ccc(F)cc2)cc1Cl	DAX1 inh-2 4.3
O=C(CCn1nnc(-c2cccs2)n1)NCc1cccs1	none (no result: DAX1 inh-2)
Cc1ccccc1C(=O)NC=C1C(=O)OC(C)(C)OC1=O	DAX1 inh-2 4.2
O=C(NCC1CCN(C(=O)C(=O)c2cc3ccccc3o2)CC1)c1ccc2c(c1)OCC2	none (no result: DAX1 inh-2)
CN(C)c1cccc2cccc(N(C)C)c12	none
COC(=O)c1ccc2nc(-c3cccc(Cl)c3)c(Cc3ccsc3)n2c1	none (no result: DAX1 inh-2)
O=C(N/N=C1\CCc2ccccc21)c1ccccc1Cl	hgDAF-12 ag 12
O=C(Cn1ncc(N2CCCC2)c(Cl)c1=O)c1ccc(Cl)cc1	ssDAF12 agonist 1.6

Assay outcomes: PubChem, The Scripps Research Institute Molecular Screening Center
